About 2,000 (36%) of roughly 5,500 compounds were called active. Not shown: some 18% with an inconclusive outcome. No stated cut-off is given here; in the data, active means normalized growth mostly below about 0.91 (no sharp cut-off); inconclusive means no clear call, values can overlap the other calls; inactive means mostly above about 0.92. The list shows a part of the results.
Assay: chemical genetic growth profiling, strain panel (AID 1159580);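 further: tested at 20 µM; growth read once vehicle control cultures reached saturation at 30 °C; 1 = growth at the plate median or of vehicle wells; lower values mean less growth of the strain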
Conditions: S. cerevisiae deletion strains, growth OD
[1] = locus YHR030C, strain SLT2, active compounds read low
[2] = locus YHR079C, strain IRE1, active compounds read low
[3] = locus YJL095W, strain BCK1, active compounds read low
[4] = locus YJR066W, strain TOR1, active compounds read low
[5] = locus YLR113W, strain HOG1, active compounds read low
[6] = locus YNL183C, strain NPR1, active compounds read low
[7] = locus YOR231W, strain MKK1, active compounds read low
[8] = locus YPL256C, strain CLN2, active compounds read low

Measured: normalized growth

COC(=O)N/N=C\c1c[n+]([O-])c2ccccc2[n+]1[O-]
active: locus YMR058W, strain fet3, active compounds read low 0.883
inactive: locus YAL021C, strain ccr4, active compounds read low 0.985 | locus YAL026C, strain drs2, active compounds read low 0.999 | locus YAL030W, strain snc1, active compounds read low 0.982 | locus YBL061C, strain skt5, active compounds read low 0.975 | locus YBR009C, strain hhf1, active compounds read low 0.99 | locus YBR023C, strain chs3, active compounds read low 0.987 | locus YBR171W, strain sec66, active compounds read low 0.981 | locus YBR231C, strain swc5, active compounds read low 0.974 | locus YBR279W, strain paf1, active compounds read low 0.987 | locus YCL011C, strain gbp2, active compounds read low 0.992 | locus YCL016C, strain dcc1, active compounds read low 0.993 | locus YCL069W, strain vba3, active compounds read low 0.992 | locus YCR088W, strain abp1, active compounds read low 0.986 | locus YDL005C, strain med2, active compounds read low 0.98 | locus YDL040C, strain nat1, active compounds read low 0.989 | locus YDR001C, strain nth1, active compounds read low 0.998 | locus YDR069C, strain doa4, active compounds read low 0.978 | locus YDR137W, strain rgp1, active compounds read low 1.01 | locus YDR159W, strain sac3, active compounds read low 1.02 | locus YDR195W, strain ref2 0.985 | locus YDR297W, strain sur2, active compounds read low 0.983 | locus YDR334W, strain swr1, active compounds read low 1 | locus YDR335W, strain msn5, active compounds read low 0.983 | locus YDR392W, strain spt3, active compounds read low 0.986 | locus YEL003W, strain gim4, active compounds read low 0.975 | locus YEL037C, strain rad23, active compounds read low 0.998 | locus YEL061C, strain CIN8 (second series), active compounds read low 1 | locus YER015W, strain faa2, active compounds read low 0.972 | locus YER016W, strain bim1, active compounds read low 0.998 | locus YER111C, strain swi4, active compounds read low 0.984 | locus YER155C, strain BEM2 (second series), active compounds read low 0.982 | locus YFR010W, strain ubp6, active compounds read low 0.981 | locus YGL167C, strain pmr1, active compounds read low 0.978 | locus YGL173C, strain kem1, active compounds read low 0.981 | locus YGL227W, strain vid30, active compounds read low 0.987 | locus YGL240W, strain doc1, active compounds read low 0.974 | locus YGL253W, strain hxk2, active compounds read low 0.988 | locus YHR013C, strain ard1, active compounds read low 1.06 | locus YHR027C, strain rpn1, active compounds read low 0.995 | [1] 1.07 | [2] 1.04 | locus YHR142W, strain chs7, active compounds read low 0.988 | locus YJL092W, strain hpr5, active compounds read low 0.994 | locus YJL095W, strain BCK1 (second series), active compounds read low 0.973 | [3] 1.05 | locus YJL115W, strain asf1, active compounds read low 0.987 | locus YJL129C, strain trk1, active compounds read low 1.03 | locus YJL154C, strain vps35, active compounds read low 0.997 | locus YJL164C, strain tpk1, active compounds read low 0.976 | locus YJL166W, strain qcr8, active compounds read low 0.98 | [4] 0.905 | locus YKL160W, strain elf1, active compounds read low 0.973 | locus YKR026C, strain gcn3, active compounds read low 0.991 | locus YKR091W, strain srl3, active compounds read low 0.988 | locus YLL001W, strain dnm1, active compounds read low 0.991 | locus YLL026W, active compounds read low 0.98 | locus YLL041C, strain sdh2, active compounds read low 0.993 | locus YLR027C, strain aat2, active compounds read low 0.986 | [5] 1.06 | locus YLR221C, strain rsa3, active compounds read low 0.979 | locus YLR258W, strain gsy2, active compounds read low 0.985 | locus YLR262C, strain YPT6 (second series), active compounds read low 1 | locus YLR320W, strain mms22, active compounds read low 0.976 | locus YLR342W, strain FKS1, active compounds read low 0.997 | locus YLR357W, strain rsc2, active compounds read low 0.981 | locus YLR370C, strain arc18, active compounds read low 0.988 | locus YLR384C, strain iki3, active compounds read low 0.986 | locus YML120C, strain ndi1, active compounds read low 0.975 | locus YMR125W, strain sto1, active compounds read low 1.02 | locus YMR129W, active compounds read low 0.984 | locus YMR205C, strain PFK2, active compounds read low 0.988 | locus YMR231W, strain pep5, active compounds read low 0.969 | locus YNL071W, strain lat1, active compounds read low 0.995 | [6] 0.981 | locus YNL209W, strain ssb2, active compounds read low 0.987 | locus YNL248C, strain rpa49, active compounds read low 1 | locus YNL322C, strain KRE1 (second series), active compounds read low 0.993 | locus YNR049C, strain mso1, active compounds read low 0.983 | locus YOR001W, strain rrp6, active compounds read low 0.989 | locus YOR070C, strain gyp1, active compounds read low 0.979 | locus YOR080W, strain dia2, active compounds read low 0.985 | locus YOR083W, strain WHI5, active compounds read low 0.983 | locus YOR106W, strain vam3, active compounds read low 0.943 | [7] 1.05 | locus YOR265W, strain rbl2, active compounds read low 0.985 | locus YOR270C, strain vph1, active compounds read low 0.864 | locus YOR290C, strain snf2, active compounds read low 0.996 | locus YPL051W, strain arl3, active compounds read low 0.918 | locus YPL078C, strain atp4, active compounds read low 0.971 | locus YPL106C, strain sse1, active compounds read low 0.986 | locus YPL240C, strain hsp82, active compounds read low 0.991 | [8] 1.09

O=C[C@H](O)[C@@H](O)[C@H](O)CO
inactive: [1] 1.04 | [2] 1.06 | [3] 1.06 | [4] 0.998 | [5] 1.07 | [6] 1.03 | [7] 1.09 | [8] 1.02

Clc1ccc2ocnc2c1
inactive: locus YAL013W, strain DEP1, active compounds read low 1.01 | locus YBR229C, strain ROT2, active compounds read low 1.01 | locus YDL101C, strain DUN1, active compounds read low 1 | locus YDR150W, strain NUM1, active compounds read low 0.95 | locus YEL061C, strain CIN8, active compounds read low 1.01 | locus YGR078C, strain PAC10, active compounds read low 1 | locus YGR229C, strain SMI1, active compounds read low 1.01 | [1] 1.05 | locus YHR087W, strain rtc3, active compounds read low 0.996 | locus YJR043C, strain POL32, active compounds read low 0.931 | locus YJR075W, strain HOC1, active compounds read low 0.999 | locus YKL190W, strain CNB1, active compounds read low 1.02 | locus YLR039C, strain RIC1, active compounds read low 1.02 | locus YLR058C, strain SHM2 (second series), active compounds read low 1 | locus YLR085C, strain ARP6, active compounds read low 0.997 | locus YLR262C, strain YPT6, active compounds read low 1.08 | locus YML094W, strain GIM5, active compounds read low 0.999 | locus YMR219W, strain ESC1, active compounds read low 1.01 | locus YMR263W, strain SAP30, active compounds read low 1.01 | locus YNL128W, strain TEP1, active compounds read low 1.02 | locus YNL153C, strain GIM3, active compounds read low 0.996 | locus YNL298W, strain CLA4 (second series), active compounds read low 1.04 | locus YNL322C, strain KRE1, active compounds read low 1.01 | locus YNR030W, strain Alg12, active compounds read low 1 | locus YOL006C, strain TOP1, active compounds read low 1.09 | locus YPL055C, strain LGE1, active compounds read low 0.906 | locus YPL241C, strain CIN2, active compounds read low 1.01 | locus YPR135W, strain CTF4, active compounds read low 1.08
